ELG1 genotox: induces genotoxicity in HEK293T cells with luciferase-tagged ELG1; AID 504466; HEK293T ELG1-luciferase reporter, luminescence, 16 h; hit rate 1.3% among 330,000; Potency, µM (series often up to 46 µM), usual class: activators; also: nearly all actives have a fitted effect of over 60% in size
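After overnight (16 hr) compound treatment at 37 °C, ELG1-luciferase HEK293T cells were lysed with ONE-Glo; luminescence quantified 30 min later at room temperature.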
p53 reactivator: restores transcriptional activity of mutant p53. H1299 p53-A138V BP100-luciferase reporter, luminescence, 24 h. Potency, µM (series often up to 92.2 µM), usual class: activators. hit rate 0.063% among 320,000; also: nearly all actives have a fitted effect of over 45% in size
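p53-null H1299 cells stably carrying temperature-sensitive p53-A138V and a BP100-luciferase reporter were pinned with compounds (4-point, 1:5 series) and held 24 hrs at 37 deg C. Luminescence was read 10 min after detection reagent.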
SW480 rerep: inducers of DNA re-replication in SW480 colon cancer cells; hit rate 1.8% among 340,000; Potency, µM (titrated, usually from 46.1 µM), hits mostly activators; SW480 DNA re-replication, Hoechst DNA content imaging, 48 h; also: nearly all actives have a fitted effect of over 55% in size
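Readout is total intensity of Hoechst-stained nuclei, excited at 405 nm and collected at 500-530 nm. Compound treatment lasted 48 hr at 37 C in 5% CO2 before staining.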
AT treatment: potential ataxia-telangiectasia treatments restoring KAP-1 phosphorylation. AID 485349. hit rate 0.19% among 320,000. Potency, µM (titrated, usually from 57.5 µM), most hits filed as activators. F2112 A-T fibroblasts, KAP-1 phosphorylation AlphaLISA; neocarzinostatin DNA damage 30 min before lysis; also: nearly all actives have a fitted effect of over 45% in size
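ATM-like activity read as KAP-1 phosphorylation via AlphaLISA donor/acceptor antibody pairs after lysis and 6 hr at 25C. Cells were ATM-null patient fibroblasts (F2112, hTERT), dosed 60 min, then exposed to the DSB inducer NCS for 30 min.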
MCF10A rereplic: induces DNA re-replication in MCF 10a normal breast cells | Potency, µM (titrated, usually from 46.1 µM), hits mostly activators | hit rate 2.9% among 350,000 | MCF 10A DNA re-replication, Hoechst nuclear intensity, 48 h | AID 624296; also: nearly all actives have a fitted effect of over 50% in size
ELG1 repair inh: ELG1-dependent DNA repair inhibition | HEK293T ELG1-luciferase reporter, luminescence, 16 h; DNA damage induced by 5-fluorouridine | Potency, µM (highest dose often 46.1 µM), actives largely listed as inhibitors | hit rate 2.3% among 330,000 | AID 504467; also: nearly all actives have a fitted effect of over 55% in size
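In this reporter screen, reduction of luminescence relative to DMSO vehicle indicated activity. Compounds and 5-fluorouridine were added together to 2,000 cells per well, incubated for 16 hr at 37 °C, then developed with ONE-Glo.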
Hits are given with their value; 0 = inactive; ? = inconclusive; - = not tested or not shown; [ ] = dose if it differs, or a comment. In the library only some 7.1% were active in any assay of this set; here they are far more common. Calls follow the shape of the dose curve; as a rule, active = well fitted curve in the direction sought with a large enough effect; inconclusive = small, poorly fitted or top-dose-only effect, or another doubt; inactive = no such curve, though single readings can be large; an effect the other way counts as inactive or inconclusive.

SMILES | ELG1 genotox | p53 reactivator | SW480 rerep | AT treatment | MCF10A rereplic | ELG1 repair inh
O=C(Nc1nc2ccccc2[nH]1)C1CCN(C(=O)c2ccc(F)cc2)CC1 | 0 | 0 | 0 | 0 | 0 | 0
COc1cccc(Sc2ccccc2/C=N/NC(N)=O)c1 | 0 | 0 | 6.5µM | 0 | ? | 0
CCCCC(CC)C(=O)Oc1ccc(O)c(C(C)(C)C)c1 (configuration not stated) | 0 | 0 | 0 | ? | 4.1µM | ?
CN(C)S(=O)(=O)N1CCc2ccc(NC(=O)c3ccc(C(F)(F)F)cc3)cc2C1 | 0 | 0 | 0 | 0 | 0 | 9.2µM
CC(Sc1nnc(C2CC2)n1C1CC1)C(=O)N(C)Cc1cccc(F)c1 (configuration not stated) | 0 | 0 | 0 | 0 | 0 | 0
O=C(CN1CCN(Cc2ccccc2)CC1)N1CCCCCC1 | 0 | 0 | 0 | 0 | 0 | 0
CN(c1ccccc1)c1nc(-n2ccnc2)nc(-n2ccnc2)n1 | 0 | 0 | 0 | 0 | 0 | 0
O=C(CSc1nc2ccccc2c(=O)n1-c1ccc(Cl)cc1)N/N=C/C=C/c1ccccc1[N+](=O)[O-] | 0 | 0 | ? | 0 | ? | ?
COCc1ccc(C(=O)NCC2(N3CCCCC3)CCCCC2)cc1 | 0 | 0 | 0 | 0 | 0 | ?
CN(CC(=O)Nc1ccc(Cl)cc1F)C1CCS(=O)(=O)C1 (configuration not stated) | 0 | 0 | 0 | 0 | ? | 0
Cc1ccc2c(c1)N(CC(=O)NCC(C)c1ccccc1)C(=O)c1cccnc1O2 (configuration not stated) | 0 | 0 | 0 | 0 | 0 | 0
CN1CCN(c2ccc(NC(=O)CSc3nnnn3-c3ccccc3F)cc2)CC1 | 0 | 0 | 0 | 0 | ? | ?
O=C1CSc2ccc(C(=O)NCCc3ccc(Cl)cc3Cl)cc2N1 | 0 | 0 | 0 | 0 | 0 | 26µM
Cc1onc(-c2ccccc2)c1C(=O)OCC(=O)Nc1cccc(Cl)c1 | 0 | 0 | 0 | 0 | ? | 13µM
CC(=Nc1ccccc1)C1=C(O)C(Cc2ccccc2)NC1=O (configuration not stated) | - | - | 0.16µM | - | ? | -
O=S(=O)(c1ccc(N2CCN(S(=O)(=O)c3ccc4c(c3)OCCO4)CC2)nc1)N1CCCC1 | 0 | 0 | 0 | 0 | 0 | 8.2µM
Cc1ccc(NC(=O)CSc2nc3c(c(=O)[nH]2)CCC3)c(C)c1 | 0 | 0 | 0 | 0 | 0 | 0
Cc1ccc(Nc2nc(-c3ccc(S(=O)(=O)N4CCCC4)cc3)cs2)cc1C | 0 | 0 | 0 | 0 | ? | 0
CN(C)c1ccc(/C=C/c2nc3ccccc3s2)cc1 | 0 | 0 | 9.2µM | 0 | ? | 0
CC1CCCCN1C(=O)CSc1nnc(-c2ccccc2O)o1 (configuration not stated) | 5.2µM | ? | ? | 0 | 0 | ?
CC(C)[C@@H](C(=O)N1CCCC1)N1C(=O)N2CCc3c([nH]c4ccccc34)[C@@]2(C)C1=O | 0 | 0 | 0 | 0 | 0 | 0
Cc1nonc1NC(=O)CSc1nc(C23CC4CC(CC(C4)C2)C3)nc2ccccc12 | 0 | 0 | ? | 0 | 10.3µM | 0
COc1ccc2c(c1)CCCC21NC(=O)N(CC(=O)N2CC(C)OC(C)C2)C1=O (configuration not stated) | 0 | 0 | 0 | 0 | 0 | 0
Cc1ccc(CS(=O)(=O)Cc2ccc(C(=O)NC3CCCC3)o2)cc1 | 0 | 0 | 0 | 0 | 0 | 0
CC1CC(C)CN(C(=O)c2cc3ccccc3o2)C1 (configuration not stated) | 23µM | ? | 0 | 0 | ? | ?
SMILES | ELG1 genotox | p53 reactivator | SW480 rerep | AT treatment | MCF10A rereplic | ELG1 repair inh
CC(=O)N(C1=C(N2CCOCC2)C(=O)c2ccccc2C1=O)c1ccc(C(=O)O)cc1 | 0 | 0 | 4.11µM | 0 | ? | 23.1µM
Clc1ccc2nc(N3CCCCC3)sc2c1 | ? | ? | 0 | 0 | 0 | ?
O=C(Nc1ccc2c(c1)C(=O)OC2)c1ccc(C(F)(F)F)cc1 | 0 | 0 | 0 | 0 | 0 | 0
Cc1ccc(-c2noc(CC(=O)c3ccc([N+](=O)[O-])cc3)n2)cc1 | - | - | 0 | - | 0 | -
CC(C)N(C(=O)CSc1nc2ccccc2n1Cc1ccc(F)cc1)C(C)C | 0 | 0 | 0 | 0 | 0 | 18µM
CCCCN(C(=O)Cn1ncc(Cl)c(Cl)c1=O)c1c(N)n(CC(C)C)c(=O)[nH]c1=O | 0 | 0 | ? | 0 | ? | 0
COc1ccccc1NC(=O)N(CCCN1CCOCC1)Cc1cc2cc3c(cc2[nH]c1=O)OCO3 | 0 | 0 | 0 | 0 | 0 | 0
O=C(NCCN1CCOCC1)c1cc(-c2ccc(Br)cc2)on1 | 0 | 0 | 0 | 0 | 0 | 0
COc1ccccc1C(=O)NCC(=O)N/N=C/c1cc(Br)ccc1OCc1ccccc1 | 0 | 0 | 0 | 0 | 0 | 7.3µM
O=C(c1ccccc1)c1ccc(N2CCCC2)cc1 | 3.7µM | ? | 0 | 0 | 0 | ?
c1ccc(CN2CCN(C(c3ccccc3)c3ccccc3)CC2)cc1 | 0 | - | 0 | ? | 21µM | 0
Cc1ccsc1C1Nc2ccccc2C(=O)N1O (configuration not stated) | 0 | 0 | 16µM | 0 | 0 | 0
O=C(CNc1ccccc1Cl)Nc1cc(S(=O)(=O)N2CCOCC2)ccc1Cl | 0 | 0 | 0 | 0 | 0 | ?
CCOC(=O)C1CCN(S(=O)(=O)c2ccc(CNC(=O)c3ccccc3)s2)CC1 | 0 | 0 | 0 | 0 | ? | 0
COc1ccc(-c2ccc3c(c2)S(=O)(=O)c2cccc(C(=O)O)c2C3=O)cc1OC | 0 | 0 | 0 | 0 | 0 | 0
CC(=O)c1cccc(NC(=O)c2cc(-c3ccc(C)cc3)on2)c1 | 4.6µM | 0 | 0 | 0 | 0 | ?
O=c1c(-c2ccc(O)cc2)coc2cc(O)ccc12 | - | - | 0 | - | 0 | -
Brc1cccc(C2Nc3cccc4cccc(c34)N2)c1 | 0 | - | 0 | 0 | 0 | 0
COc1ccc(N(CC(=O)Nc2ccc(OC)c(OC)c2)S(=O)(=O)c2ccccc2)cc1Cl | 0 | - | 0 | 0 | ? | ?
CC1CCN(C(=O)CSc2nc3ccccc3s2)CC1 | 12µM | ? | 0 | - | ? | ?
Cn1c(-c2ccccc2)nc2cnccc21 | 0 | 0 | 0 | 20µM | 0 | 0
C=CCNc1nc(-c2ccc([N+](=O)[O-])cc2)cs1 | 21µM | ? | 0 | 0 | 0 | ?
CCCC[n+]1ccn(-c2nc3ccccc3nc2[N-]S(=O)(=O)c2ccc(Br)cc2)c1 | 0 | 0 | 18µM | 0 | ? | ?
COc1ccc(-c2csc(NC(C)c3nc4cc(Cl)c(N5CCCCC5)cc4n3CCCO)n2)cc1 (configuration not stated) | - | - | 0.15µM | - | ? | -
C=CCN1C(=O)/C(=C/C(=O)OC)S/C1=N\NC(=O)c1ccccc1 | 0 | 0 | ? | 10µM | ? | ?
Cc1c(C(=O)N2CCN(C)CC2)oc2c1C(=O)CC(C)(C)C2 | 0 | ? | 0 | 0 | 0 | 0
COc1ccc(C(=O)CSc2cc(C)nc(SCC(=O)c3ccc(C)cc3)n2)cc1 | 0 | 0 | 0 | 0 | 0 | 5.2µM
